Common to all, as to experiment: DAPPL (digital affinity profiling via proximity ligation, sequencing); 10 mM Tris-HCl pH 7.5, 50 mM NaCl, 1 mM DTT, 4% glycerol, room temperature, 30 min; GST-TFs on glutathione beads, 16-mer random dsDNA library, 0.1% formaldehyde crosslink after washing; high values mean tight binding
The target of one test is T1, FLI1 (Homo sapiens, UniProt Q01543 1-452).
T1 sequence: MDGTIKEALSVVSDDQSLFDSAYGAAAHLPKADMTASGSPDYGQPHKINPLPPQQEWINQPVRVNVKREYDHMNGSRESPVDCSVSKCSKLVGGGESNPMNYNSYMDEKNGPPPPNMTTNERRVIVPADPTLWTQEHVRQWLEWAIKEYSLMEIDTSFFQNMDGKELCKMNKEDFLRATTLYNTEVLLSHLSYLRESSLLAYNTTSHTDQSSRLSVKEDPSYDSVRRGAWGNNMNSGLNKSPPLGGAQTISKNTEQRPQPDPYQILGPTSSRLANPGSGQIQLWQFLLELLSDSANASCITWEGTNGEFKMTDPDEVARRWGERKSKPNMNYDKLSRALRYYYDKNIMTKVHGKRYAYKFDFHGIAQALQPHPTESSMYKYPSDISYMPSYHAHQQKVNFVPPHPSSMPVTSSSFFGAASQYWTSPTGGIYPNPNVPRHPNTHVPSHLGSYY
The settings on record: protein: recombinant; tags: N-terminal GST; dsDNA, one strand shown. An outline of the steps: (§1)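 In yeast, human transcription factors were expressed with a GST fusion, then pulled down on glutathione beads and given DNA barcodes. Pooled with a tag-only sample, they were exposed to 200 nmole of a 16-mer random double-stranded DNA library (Tris/NaCl/DTT/glycerol buffer, room temperature, 30 min), washed, crosslinked with 0.1% formaldehyde, proximity-ligated using BsaI/T4 ligase for 1 h at 37 °C, PCR-amplified and read on an Illumina NextSeq500. Each hexamer's frequency of reads for a factor, divided by the matching frequency for the tag-only sample, gives the binding signal.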

In the next test the target is T2, ELK1 (Homo sapiens, UniProt P19419 1-428).
T2 sequence: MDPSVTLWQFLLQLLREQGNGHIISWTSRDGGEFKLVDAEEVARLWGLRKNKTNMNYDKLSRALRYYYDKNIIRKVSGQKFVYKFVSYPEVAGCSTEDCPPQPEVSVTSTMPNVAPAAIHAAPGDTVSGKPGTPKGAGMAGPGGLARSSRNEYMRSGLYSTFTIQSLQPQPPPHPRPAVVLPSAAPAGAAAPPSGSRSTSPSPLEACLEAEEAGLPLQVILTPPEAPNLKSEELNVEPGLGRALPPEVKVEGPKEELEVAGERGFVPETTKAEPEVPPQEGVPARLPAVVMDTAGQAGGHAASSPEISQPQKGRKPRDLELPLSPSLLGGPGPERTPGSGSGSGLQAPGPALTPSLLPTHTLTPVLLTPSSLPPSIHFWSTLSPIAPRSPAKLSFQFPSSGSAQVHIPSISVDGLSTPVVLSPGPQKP
The settings on record: protein: recombinant; tags: N-terminal GST; dsDNA, one strand shown. An outline of the steps: as §1

A further test concerns the target T3, GABPA (Homo sapiens, UniProt Q06546 1-454).
T3 sequence: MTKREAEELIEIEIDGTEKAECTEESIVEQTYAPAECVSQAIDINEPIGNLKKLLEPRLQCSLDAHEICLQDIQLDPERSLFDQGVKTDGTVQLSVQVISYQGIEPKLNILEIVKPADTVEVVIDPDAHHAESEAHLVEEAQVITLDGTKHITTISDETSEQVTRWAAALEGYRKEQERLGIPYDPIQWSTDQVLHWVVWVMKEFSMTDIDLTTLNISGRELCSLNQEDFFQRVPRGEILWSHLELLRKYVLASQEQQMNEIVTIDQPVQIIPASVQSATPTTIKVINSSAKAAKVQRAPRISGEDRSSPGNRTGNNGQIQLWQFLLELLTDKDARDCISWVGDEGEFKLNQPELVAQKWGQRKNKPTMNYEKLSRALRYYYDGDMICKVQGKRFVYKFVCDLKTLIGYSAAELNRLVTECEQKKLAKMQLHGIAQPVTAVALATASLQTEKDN
The settings on record: protein: recombinant; tags: N-terminal GST; dsDNA, one strand shown. The method in brief: as §1

Another test addresses T4, ERG (Homo sapiens, UniProt P11308 1-479).
T4 sequence: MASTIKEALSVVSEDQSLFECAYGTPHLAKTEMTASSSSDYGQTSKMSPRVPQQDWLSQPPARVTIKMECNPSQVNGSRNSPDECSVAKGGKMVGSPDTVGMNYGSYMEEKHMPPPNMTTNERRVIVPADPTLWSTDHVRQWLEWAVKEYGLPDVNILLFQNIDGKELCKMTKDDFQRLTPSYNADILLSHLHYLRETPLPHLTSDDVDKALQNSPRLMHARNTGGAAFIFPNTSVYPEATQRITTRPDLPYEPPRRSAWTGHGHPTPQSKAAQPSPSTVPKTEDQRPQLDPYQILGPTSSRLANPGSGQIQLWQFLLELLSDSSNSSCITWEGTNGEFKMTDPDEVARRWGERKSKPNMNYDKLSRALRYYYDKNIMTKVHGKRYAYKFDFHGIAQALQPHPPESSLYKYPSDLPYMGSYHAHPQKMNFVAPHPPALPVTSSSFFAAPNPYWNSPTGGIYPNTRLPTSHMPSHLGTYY
The settings on record: protein: recombinant; tags: N-terminal GST; dsDNA, one strand shown. An outline of the steps:
as §1

The next test concerns the target ELF1 (Homo sapiens, UniProt P32519 1-619). The settings on record: protein: recombinant; tags: N-terminal GST; dsDNA, one strand shown. The method in brief: as §1
Another test has as its target T5, EHF (Homo sapiens, UniProt Q9NZC4 1-300).
T5 sequence: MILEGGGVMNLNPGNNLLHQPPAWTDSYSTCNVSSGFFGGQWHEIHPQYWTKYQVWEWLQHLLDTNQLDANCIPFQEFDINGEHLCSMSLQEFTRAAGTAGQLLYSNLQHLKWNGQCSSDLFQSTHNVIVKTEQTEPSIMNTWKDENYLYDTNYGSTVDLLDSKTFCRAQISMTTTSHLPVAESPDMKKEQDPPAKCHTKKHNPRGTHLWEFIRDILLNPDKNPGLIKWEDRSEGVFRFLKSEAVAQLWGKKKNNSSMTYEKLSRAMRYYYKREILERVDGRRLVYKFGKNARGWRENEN
Particulars: protein: recombinant; tags: N-terminal GST; dsDNA, one strand shown. An outline of the steps:
as §1

In the next test the target is SPI1 (Homo sapiens, UniProt P17947 1-270). Particulars: protein: recombinant; tags: N-terminal GST; dsDNA, one strand shown. The method in brief:
as §1

A further test addresses SPIB (Homo sapiens, UniProt Q01892 1-262). Particulars: protein: recombinant; tags: N-terminal GST; dsDNA, one strand shown. An outline of the steps:
as §1

The target of another test is T6, ELK3 (Homo sapiens, UniProt P41970 1-407).
T6 sequence: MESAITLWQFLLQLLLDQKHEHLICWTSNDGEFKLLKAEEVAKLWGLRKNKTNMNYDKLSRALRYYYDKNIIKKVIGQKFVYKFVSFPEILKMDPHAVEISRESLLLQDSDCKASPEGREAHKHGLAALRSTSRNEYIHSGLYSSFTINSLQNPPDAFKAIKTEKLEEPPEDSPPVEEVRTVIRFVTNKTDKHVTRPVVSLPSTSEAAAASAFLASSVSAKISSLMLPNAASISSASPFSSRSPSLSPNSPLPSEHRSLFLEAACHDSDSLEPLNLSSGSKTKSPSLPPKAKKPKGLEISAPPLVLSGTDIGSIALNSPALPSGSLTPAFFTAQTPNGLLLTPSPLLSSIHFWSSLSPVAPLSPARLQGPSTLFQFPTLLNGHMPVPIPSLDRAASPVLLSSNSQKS
Particulars: protein: recombinant; tags: N-terminal GST; dsDNA, one strand shown. An outline of the steps:
as §1

The next test addresses T7, FEV (Homo sapiens, UniProt Q99581 1-238).
T7 sequence: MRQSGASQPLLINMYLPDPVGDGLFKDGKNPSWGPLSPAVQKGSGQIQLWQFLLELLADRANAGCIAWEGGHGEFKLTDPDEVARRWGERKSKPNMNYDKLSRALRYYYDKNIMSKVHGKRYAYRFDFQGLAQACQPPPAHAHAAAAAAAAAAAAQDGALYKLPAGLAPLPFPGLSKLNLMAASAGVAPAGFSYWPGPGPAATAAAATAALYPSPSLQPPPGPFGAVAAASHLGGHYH
Particulars: protein: recombinant; tags: N-terminal GST; dsDNA, one strand shown. An outline of the steps: as §1

The target in another test is ETV5 (Homo sapiens, UniProt P41161 1-510). The settings on record: protein: recombinant; tags: N-terminal GST; dsDNA, one strand shown. An outline of the steps:
as §1

The next test deals with HSF1 (Homo sapiens, UniProt Q00613 1-529). The settings on record: protein: recombinant; tags: N-terminal GST; chain copies: 3; dsDNA, one strand shown. The method in brief: as §1
Sequence of HSF1 (Q00613 whole entry): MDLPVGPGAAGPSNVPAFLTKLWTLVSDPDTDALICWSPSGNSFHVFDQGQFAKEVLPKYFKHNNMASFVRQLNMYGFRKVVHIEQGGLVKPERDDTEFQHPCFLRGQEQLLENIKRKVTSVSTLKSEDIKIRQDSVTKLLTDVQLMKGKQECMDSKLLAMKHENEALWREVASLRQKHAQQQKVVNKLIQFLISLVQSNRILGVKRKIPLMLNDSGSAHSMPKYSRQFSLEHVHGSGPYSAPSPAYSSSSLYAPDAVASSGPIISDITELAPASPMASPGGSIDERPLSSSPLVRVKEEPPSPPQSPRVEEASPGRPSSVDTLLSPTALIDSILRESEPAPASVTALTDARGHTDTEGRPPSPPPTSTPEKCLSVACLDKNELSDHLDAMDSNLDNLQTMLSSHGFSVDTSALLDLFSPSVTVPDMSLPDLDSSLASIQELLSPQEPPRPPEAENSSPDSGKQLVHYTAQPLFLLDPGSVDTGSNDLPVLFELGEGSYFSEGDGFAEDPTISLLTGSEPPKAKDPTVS
A further test has as its target T8, SPIC (Homo sapiens, UniProt Q8N5J4 1-248).
T8 sequence: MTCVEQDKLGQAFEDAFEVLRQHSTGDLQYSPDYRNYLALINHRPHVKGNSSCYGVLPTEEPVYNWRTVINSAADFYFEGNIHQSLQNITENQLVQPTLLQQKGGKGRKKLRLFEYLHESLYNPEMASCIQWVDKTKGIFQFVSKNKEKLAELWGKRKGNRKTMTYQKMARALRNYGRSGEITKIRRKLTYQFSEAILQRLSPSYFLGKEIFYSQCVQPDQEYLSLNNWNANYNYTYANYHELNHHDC
Particulars: protein: recombinant; tags: N-terminal GST; dsDNA, one strand shown. An outline of the steps: as §1

A further test concerns the target ELF4 (Homo sapiens, UniProt Q99607 1-663). The settings on record: protein: recombinant; tags: N-terminal GST; dsDNA, one strand shown. The method in brief: as §1
The target of the next test is T9, ELK4 (Homo sapiens, UniProt P28324-2 1-405).
T9 sequence: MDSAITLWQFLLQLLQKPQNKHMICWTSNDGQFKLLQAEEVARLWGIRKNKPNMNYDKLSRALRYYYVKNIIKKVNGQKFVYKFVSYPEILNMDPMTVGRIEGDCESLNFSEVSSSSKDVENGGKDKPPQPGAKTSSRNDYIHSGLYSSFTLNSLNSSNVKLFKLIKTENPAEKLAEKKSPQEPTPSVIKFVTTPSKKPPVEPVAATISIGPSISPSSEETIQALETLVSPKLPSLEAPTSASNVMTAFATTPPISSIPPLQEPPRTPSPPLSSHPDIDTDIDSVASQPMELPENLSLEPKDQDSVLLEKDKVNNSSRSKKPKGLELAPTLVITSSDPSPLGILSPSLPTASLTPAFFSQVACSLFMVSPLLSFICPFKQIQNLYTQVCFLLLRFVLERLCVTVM
The settings on record: protein: recombinant; tags: N-terminal GST; dsDNA, one strand shown. The method in brief: as §1

Another test deals with T10, ETV2 (Homo sapiens, UniProt O00321 1-342).
T10 sequence: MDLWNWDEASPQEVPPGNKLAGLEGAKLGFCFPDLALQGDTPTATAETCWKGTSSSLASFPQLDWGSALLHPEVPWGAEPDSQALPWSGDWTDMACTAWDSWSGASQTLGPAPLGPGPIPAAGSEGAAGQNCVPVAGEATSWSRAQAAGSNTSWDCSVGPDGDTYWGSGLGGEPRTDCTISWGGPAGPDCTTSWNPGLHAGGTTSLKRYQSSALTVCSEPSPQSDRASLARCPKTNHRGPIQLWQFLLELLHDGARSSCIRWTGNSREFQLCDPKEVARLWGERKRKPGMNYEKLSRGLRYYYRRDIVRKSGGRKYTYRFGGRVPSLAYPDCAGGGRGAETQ
The settings on record: protein: recombinant; tags: N-terminal GST; dsDNA, one strand shown. The method in brief: as §1

In a further test the target is T11, ELF3 (Homo sapiens, UniProt P78545 1-371).
T11 sequence: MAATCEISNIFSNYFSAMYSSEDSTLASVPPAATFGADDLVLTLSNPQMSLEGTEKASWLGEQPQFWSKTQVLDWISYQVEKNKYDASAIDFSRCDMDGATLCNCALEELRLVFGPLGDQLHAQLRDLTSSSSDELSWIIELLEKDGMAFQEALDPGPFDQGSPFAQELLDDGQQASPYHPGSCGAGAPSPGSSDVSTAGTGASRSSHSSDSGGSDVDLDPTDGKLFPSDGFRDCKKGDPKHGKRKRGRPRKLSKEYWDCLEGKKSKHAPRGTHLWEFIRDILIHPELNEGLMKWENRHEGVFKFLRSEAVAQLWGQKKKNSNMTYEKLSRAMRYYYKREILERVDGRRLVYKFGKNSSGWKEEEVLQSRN
The settings on record: protein: recombinant; tags: N-terminal GST; dsDNA, one strand shown. The method in brief: as §1

A further test deals with CRX (Homo sapiens, UniProt O43186 1-299). The settings on record: protein: recombinant; tags: N-terminal GST; dsDNA, one strand shown. The method in brief: as §1
Sequence of CRX (O43186 whole entry): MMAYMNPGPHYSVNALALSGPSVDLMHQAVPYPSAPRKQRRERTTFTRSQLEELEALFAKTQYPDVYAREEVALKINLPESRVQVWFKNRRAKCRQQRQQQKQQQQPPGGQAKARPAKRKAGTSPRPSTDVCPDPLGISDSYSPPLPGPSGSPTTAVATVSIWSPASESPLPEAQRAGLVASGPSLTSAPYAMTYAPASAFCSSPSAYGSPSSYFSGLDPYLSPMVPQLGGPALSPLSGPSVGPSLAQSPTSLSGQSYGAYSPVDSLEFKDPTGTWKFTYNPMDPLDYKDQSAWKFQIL
The next test deals with ETV1 (Homo sapiens, UniProt P50549 1-477). Particulars: protein: recombinant; tags: N-terminal GST; dsDNA, one strand shown. An outline of the steps: as §1
Sequence of ETV1 (P50549 whole entry): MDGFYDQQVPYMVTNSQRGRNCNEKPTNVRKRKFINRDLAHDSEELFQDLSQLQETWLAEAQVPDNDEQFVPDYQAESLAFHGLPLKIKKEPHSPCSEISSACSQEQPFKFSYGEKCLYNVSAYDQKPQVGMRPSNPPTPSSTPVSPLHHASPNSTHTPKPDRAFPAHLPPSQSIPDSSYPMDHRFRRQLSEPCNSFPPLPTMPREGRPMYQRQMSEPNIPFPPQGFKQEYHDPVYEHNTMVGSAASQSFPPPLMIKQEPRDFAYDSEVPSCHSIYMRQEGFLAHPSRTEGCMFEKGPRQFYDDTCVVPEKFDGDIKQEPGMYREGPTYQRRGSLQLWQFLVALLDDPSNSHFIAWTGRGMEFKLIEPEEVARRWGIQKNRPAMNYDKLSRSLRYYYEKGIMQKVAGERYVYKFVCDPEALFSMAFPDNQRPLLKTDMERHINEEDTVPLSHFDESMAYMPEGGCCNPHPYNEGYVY

Sequence of ELF4 (Q99607 whole entry): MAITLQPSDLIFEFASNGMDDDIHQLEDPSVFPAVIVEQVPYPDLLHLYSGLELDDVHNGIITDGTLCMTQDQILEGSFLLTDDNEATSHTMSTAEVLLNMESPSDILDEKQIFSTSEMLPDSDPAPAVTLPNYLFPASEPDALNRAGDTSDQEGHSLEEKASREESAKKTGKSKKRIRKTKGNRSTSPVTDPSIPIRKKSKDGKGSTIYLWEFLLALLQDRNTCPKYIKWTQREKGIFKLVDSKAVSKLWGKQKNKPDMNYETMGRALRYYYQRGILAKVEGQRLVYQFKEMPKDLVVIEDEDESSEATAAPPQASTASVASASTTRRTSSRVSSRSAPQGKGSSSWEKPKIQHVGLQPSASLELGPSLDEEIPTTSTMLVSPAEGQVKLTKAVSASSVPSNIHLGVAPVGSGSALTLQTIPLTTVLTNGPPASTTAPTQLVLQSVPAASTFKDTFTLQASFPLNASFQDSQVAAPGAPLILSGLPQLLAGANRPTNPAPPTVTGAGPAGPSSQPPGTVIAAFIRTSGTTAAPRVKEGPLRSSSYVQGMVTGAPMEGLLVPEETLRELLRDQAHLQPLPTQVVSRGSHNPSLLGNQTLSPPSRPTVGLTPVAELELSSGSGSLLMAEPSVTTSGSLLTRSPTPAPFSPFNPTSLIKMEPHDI
Sequence of SPIB (Q01892 whole entry): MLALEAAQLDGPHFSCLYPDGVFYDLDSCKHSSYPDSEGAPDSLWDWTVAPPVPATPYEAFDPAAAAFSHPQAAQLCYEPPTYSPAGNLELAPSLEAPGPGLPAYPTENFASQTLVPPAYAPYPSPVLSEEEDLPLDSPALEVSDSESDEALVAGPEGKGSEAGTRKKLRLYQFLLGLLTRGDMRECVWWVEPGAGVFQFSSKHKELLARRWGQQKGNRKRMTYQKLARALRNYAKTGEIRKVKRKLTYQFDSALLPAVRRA
Sequence of ELF1 (P32519 whole entry): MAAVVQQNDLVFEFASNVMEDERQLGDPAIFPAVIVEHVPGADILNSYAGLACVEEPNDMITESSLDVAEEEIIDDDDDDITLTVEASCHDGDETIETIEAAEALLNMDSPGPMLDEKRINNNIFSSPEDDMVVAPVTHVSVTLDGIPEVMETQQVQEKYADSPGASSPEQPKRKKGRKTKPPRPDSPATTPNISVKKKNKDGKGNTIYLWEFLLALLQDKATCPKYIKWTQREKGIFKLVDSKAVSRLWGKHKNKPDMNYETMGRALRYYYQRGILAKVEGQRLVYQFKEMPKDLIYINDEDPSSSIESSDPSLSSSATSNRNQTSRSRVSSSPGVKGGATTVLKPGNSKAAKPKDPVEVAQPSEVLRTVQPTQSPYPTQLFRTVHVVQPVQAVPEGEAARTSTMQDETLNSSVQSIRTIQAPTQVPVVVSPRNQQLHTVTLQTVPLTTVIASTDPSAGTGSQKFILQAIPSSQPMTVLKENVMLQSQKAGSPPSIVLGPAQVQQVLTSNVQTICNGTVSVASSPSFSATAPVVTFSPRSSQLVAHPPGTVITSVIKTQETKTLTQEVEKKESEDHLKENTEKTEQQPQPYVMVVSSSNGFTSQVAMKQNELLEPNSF
Sequence of ETV5 (P41161 whole entry): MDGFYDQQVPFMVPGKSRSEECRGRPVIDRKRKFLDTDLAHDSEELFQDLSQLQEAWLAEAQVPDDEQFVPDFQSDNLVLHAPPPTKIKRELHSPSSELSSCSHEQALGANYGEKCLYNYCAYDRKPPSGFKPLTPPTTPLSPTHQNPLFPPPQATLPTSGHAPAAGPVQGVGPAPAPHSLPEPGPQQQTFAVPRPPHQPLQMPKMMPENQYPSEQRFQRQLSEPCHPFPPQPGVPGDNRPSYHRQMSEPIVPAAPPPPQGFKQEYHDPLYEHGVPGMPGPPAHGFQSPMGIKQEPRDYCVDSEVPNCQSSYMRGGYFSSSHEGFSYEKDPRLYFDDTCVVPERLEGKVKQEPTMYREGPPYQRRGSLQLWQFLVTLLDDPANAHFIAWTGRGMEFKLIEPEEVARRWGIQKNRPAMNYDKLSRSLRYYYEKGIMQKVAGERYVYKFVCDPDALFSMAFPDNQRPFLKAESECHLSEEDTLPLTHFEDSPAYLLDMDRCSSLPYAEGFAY

As to CCTTCA, the binding signal in the test with FLI1 is 1.49 fold enrichment (6-mer frequency, TF over GST control); with ELK1, 1.43 fold enrichment (6-mer frequency, TF over GST control); in the test with GABPA, 1.46 fold enrichment (6-mer frequency, TF over GST control); with ERG, 1.45 fold enrichment (6-mer frequency, TF over GST control); with ELF1, 1.51 fold enrichment (6-mer frequency, TF over GST control); in the test with EHF, 1.26 fold enrichment (6-mer frequency, TF over GST control). Further, the binding signal with SPI1 is 1.36 fold enrichment (6-mer frequency, TF over GST control); in the test with SPIB it was 1.46 fold enrichment (6-mer frequency, TF over GST control); in the test with ELK3, 1.16 fold enrichment (6-mer frequency, TF over GST control); in the test with FEV it was 1.48 fold enrichment (6-mer frequency, TF over GST control); with ETV5 it was 1.45 fold enrichment (6-mer frequency, TF over GST control); with HSF1 it was 1.36 fold enrichment (6-mer frequency, TF over GST control). Further, the binding signal with SPIC is 1.31 fold enrichment (6-mer frequency, TF over GST control); in the test with ELF4, 1.42 fold enrichment (6-mer frequency, TF over GST control); in the test with ELK4, 1.69 fold enrichment (6-mer frequency, TF over GST control); in the test with ETV2, 1.49 fold enrichment (6-mer frequency, TF over GST control); with ELF3 it was 1.4 fold enrichment (6-mer frequency, TF over GST control); with CRX, 1.34 fold enrichment (6-mer frequency, TF over GST control). In addition, the binding signal with ETV1 was 1.55 fold enrichment (6-mer frequency, TF over GST control).

These data come from publication PMC7862700, “An all-to-all approach to the identification of sequence-specific readers for epigenetic DNA modifications on cytosine”.
